Inconclusive results are not listed. Where a call stands in place of a potency, no number is given. Active and inactive are the calls of the source. Calls follow the shape of the dose curve; as a rule, active = well fitted inhibition curve with a large enough effect; inconclusive = small, poorly fitted or top-dose-only effect; inactive = no such curve, though single readings can be large or run the other way.

The target of this assay is Retinaldehyde dehydrogenase 3 (Homo sapiens) (UniProt P47895). Kind of assay: qHTS for Inhibitors of the Aldehyde Dehydrogenase Family (ALDH1A3) Primary screen (AID 2061315). The note with it: ALDH inhibition qHTS; series mostly up to 56 µM. (Quantitative high-throughput screening tests each substance at several concentrations.)
As for `CCOc1ccc(CCNC(=O)C2(c3ccccc3)CC2)cc1OCC`, the Potency result is “inactive”.

For `N#CN1CCC(NC(=O)c2cccc(C(F)(F)F)c2)CC1`, the Potency result was “inactive”.

In the case of `Cn1cnc(CCNc2ncnc3ccc(-c4ccc5c(c4)OCO5)cc23)c1`, the Potency entry is “inactive”.

For the molecule `COc1ccc(Nc2nc(-c3ccncc3)nc3ccccc23)cc1F`, the Potency result is “inactive”.

Consider `O=C1CCc2cc(S(=O)(=O)Nc3cccc(Oc4ccccc4)c3)ccc2N1`, for which the Potency result is “inactive”.

`Cc1cc2c(s1)c1cnn(Cc3c(F)ccc(F)c3Cl)c(=O)c1n2C`: the Potency entry was “inactive”.

On to `CC(O)C(O)/C=C/C=C/C(=O)O[C@@H]1C=C(C(=O)O)[C@](O)(CO)[C@@]2(C)CCCC(C)(C)[C@H]12` (stereo not given in full), for which the Potency entry was “inactive”.

As for `C=C1C(=O)O[C@@H]2[C@H]1CC[C@H](C)[C@]1(CCC(=O)O1)C2(C)O` (stereo not given in full), the Potency entry is “inactive”.

As to `Cc1nc(NCc2ccccc2)c2nc(-c3ccccc3)n(CC3CCN(C)CC3)c2n1`, the Potency result is “inactive”.

Turning to `Oc1ccc(COC2CCCC2)c2cccnc12`, the Potency entry was “inactive”.

Consider `Brc1sc2c(c1-c1nc3ccccc3s1)CCNC2`, for which the Potency entry was “inactive”.

As to `Clc1cccc(-c2ccc3ncnc(NCc4cccnc4)c3c2)c1`, the Potency entry is “inactive”.

`N#CN1CCC(NC(=O)c2ccc(F)cc2)CC1`: the Potency entry is “inactive”.

Consider `COc1cccc(C2C(C#N)=C(NC(=O)NCc3ccccc3)Oc3ccc4ccccc4c32)c1` (stereo not given), for which the Potency result was “inactive”.

For the molecule `COc1cc(O)c(C(CC(=O)N2CCOCC2)c2ccc3c(c2)OCO3)c(OC)c1` (stereo not given), the Potency entry was “inactive”.

For `CC(C)(C)OC(=O)n1c2ccsc2c2cnn(Cc3ccccc3F)c(=O)c21`, the Potency result was “inactive”.

In the case of `Cc1ccc(S(=O)(=O)Nc2cc([N+](=O)[O-])ccc2C(=O)Nc2nc(-c3ccccc3)cs2)cc1`, the Potency result is “inactive”.

As for `COc1ccc(-c2csc(N3CCC(C(N)=O)CC3)n2)cc1OC`, the Potency entry was “inactive”.

For the molecule `COc1cccc(CNc2ccc(S(=O)(=O)Nc3ccc(N4CCNCC4)cc3)cc2)c1O`, the Potency result is “inactive”.

As to `C/C=C1\[C@H](O[C@@H]2O[C@H](CO)[C@@H](O)[C@H](O)[C@H]2O)OC=C2C(=O)OCCc3ccc(O)c(c3)Oc3ccc(cc3)CCOC(=O)C[C@H]21`, the Potency entry is “inactive”.

For `CN(Cc1cncn1C)c1ncnc2ccc(-c3ccc4c(c3)OCO4)cc12`, the Potency result was “inactive”.

In the case of `O=C(Nc1ccc(S(=O)(=O)Nc2nccs2)cc1)c1ccnc2ccccc12`, the Potency result was “inactive”.

With `CCCCNc1nc(C)nc2c1nc(-c1ccccc1)n2C1CCN(Cc2ccccc2)C1` (stereo not given), the Potency entry is “inactive”.

With `CCCn1c(C)nc2c(NC3CCCCC3)nc(C)nc21`, the Potency entry was “inactive”.

Take `Cc1cc(NS(=O)(=O)c2ccc(N(C)C(=O)Cc3ccc(Cl)c(Cl)c3)cc2)no1`: the Potency entry is “inactive”.

As to `COc1cc(OC)cc(-c2nnc3n2N=C(c2c(OC)cccc2OC)CS3)c1`, the Potency entry was “inactive”.

`CC(O)c1ccc(-c2ccc3ncnc(NCCc4cnc[nH]4)c3c2)o1` (stereo not given): the Potency result was “inactive”.

`Cc1cc(C)nc(NC(=S)N2CCN(c3cccc(C#N)c3)CC2)c1`: the Potency result is “inactive”.

Regarding `COc1cc(OC)cc(C2=Nn3c(nnc3-c3ccccc3O)SC2)c1`, the Potency result was “inactive”.

For `CC(=O)c1ccc(-c2csc3ncnc(Sc4nnnn4C)c23)cc1`, the Potency result is “inactive”.

As to `CC(C)[C@@H](C)/C=C/[C@@H](C)[C@H]1CC[C@H]2C3=CC=C4C[C@@H](O)CC[C@]4(C)C3=CC[C@]12C`, the Potency result was “inactive”.

Regarding `CCc1cccc(CC)c1NC(=O)c1nn(C)c2c1CCc1cnc(Nc3ccc(C(=O)NC4CCN(C)CC4)cc3OC(F)(F)F)nc1-2`, the Potency entry was “inactive”.

On to `Cc1nnc(-c2cnn(C)c2N)n1CCCc1cccnc1`, for which the Potency entry is “inactive”.

For the molecule `Cc1ccc(OCCn2c(CCNC(=O)c3ccc4cc[nH]c4c3)nc3ccccc32)cc1`, the Potency result is “inactive”.

As to `COc1ccc2oc(NC3=NC(c4[nH]ncc4Cl)C4=C(CCCC4=O)N3)nc2c1` (stereo not given), the Potency entry was “inactive”.

Take `COc1cccc(-n2cnc3cc(C(=O)N4CCCCC4)ccc32)c1`: the Potency entry is “inactive”.

In the case of `CCCn1c(-c2ccc(F)cc2)nc2c(NCCN(C(C)C)C(C)C)nc(C)nc21`, the Potency result is “inactive”.

As to `O=S(=O)(Cc1ccc(Cl)c(Cl)c1)Nc1nnc(-c2ccncc2)s1`, the Potency entry was “inactive”.

For the molecule `Cc1cc(C)n2ncc(C(=O)NCC(C)C)c2n1`, the Potency result is “inactive”.

`CCCn1c(-c2ccc(F)cc2)nc2c(NC3CCN(Cc4ccccc4)CC3)nc(C)nc21`: the Potency entry is “inactive”.
